# Experimental data reported in PubChem BioAssay AID687012 (National Center for Advancing Translational Sciences (NCATS), 2013).
# Active and inactive are the calls of the source.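 The calls were made as follows: active = significant rise in the time treated SMA model mouse pups take to turn upright when laid on their backs; inactive = no significant rise in righting time.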
# Test: Extended Characterization of SMN2 Inhibitors: Righting Time Studies
# Conditions: SMNdelta7 SMA mice, 50 mg/kg ip
# Text: Spinal muscular atrophy (SMA) is caused by insufficient levels of the survival motor neuron protein SMN. The SMN locus on chromosome 5q13 contains two inverted copies of SMN called SMN1 and SMN2 which are 99% identical at the amino acid level. SMN1 is a fully functional protein and SMN2 skips exon 7 90% of the time. Skipping of exon 7 produces non-functional protein product. 10% of the SMN2 protein includes exon 7 and is fully functional. In the SMA disease state, mutations in the SMN1 locus are the cause of the disease state. Because only 10% of SMN2 is of the fully functional form, it is not sufficient to overcome the deficiency produced by the loss of the SMN1 product. A therapy that either increase the amount of SMN2 product made or to increase the inclusion of exon 7 has been proposed for the treatment of SMA. We have previously filed a probe report and have now done further SAR and further characterized the resulting compounds in mice studies. Here we tested the new compound to see if there was an improval in righting time when administered to SMNdelta7 SMA mice. NIH Chemical Genomics Center [NCGC] NIH Molecular Libraries Probe Production centers Network [MLPCN] MLPCN Grant: R03 MH084179 Assay Submitter (PI): Elliot Androphy […]
row,Compound,outcome
1,O=C(O)C1CCN(c2ncc(-c3ccc4c(c3)OCCCO4)s2)CC1,active; yes
